Data published in the supplement of paper PMC5662767.
Counter-ions that a name gives are not always drawn.

tested on: Drosophila S2 cl14 SmoIP sensor cells; assay: normalized SmoIP GFP fluorescence (untreated unstimulated = 0%, untreated Hh-stimulated = 100%); higher = more Smo activation sensor fluorescence; conditions: stimulation: Hh conditioned medium (+Hh); compound concentration: 2 uM; 24 h
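Also: flow cytometry read-out as median GFP intensity of gated cells, compounds added 30 min before Hh-conditioned or mock medium, mock-treated cells serving as unstimulated baseline.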

SMILES | normalized SmoIP GFP fluorescence [%]
Nc1ncnc2c1c(-c1cnc3[nH]ccc3c1)nn2C1CCCC1 | 50.6
CC(=O)/N=c1/sc(S(N)(=O)=O)nn1C [methazolamide] | 111
CCOC(=O)c1ccc(OC(=O)CCCCCNC(=N)N)cc1 [gabexate-mesylate] | 120
CN(C)Cc1cccc(N/C(=C2\C(=O)Nc3cc(C(N)=O)ccc32)c2ccccc2)c1 | 103
C=CC(=O)Nc1ccc2ncnc(Nc3ccc(OCc4cccc(F)c4)c(Cl)c3)c2c1 | 99.1
C=CC(=O)Nc1cccc(Nc2nc(Nc3ccc(N4CCN(C(C)=O)CC4)cc3OC)ncc2C(F)(F)F)c1 | 61.9
COC(=O)C1=C(C)NC(C)=C(C(=O)OC2CCCN(Cc3ccccc3)C2)C1c1cccc([N+](=O)[O-])c1 (stereo not drawn) [benidipine-hydrochloride] | 89.9
N#Cc1c(O)c2c(-c3ccc(-c4ccccc4O)cc3)csc2[nH]c1=O | 139
CCc1cc2c(cc1CC)CC(NC[C@H](O)c1ccc(O)c3[nH]c(=O)ccc13)C2 [indacaterol-maleate] | 107
C=CC(=O)Nc1cc2c(Nc3ccc(F)c(Cl)c3)ncnc2cc1OCCCN1CCOCC1 [CI-1033(Canertinib)] | 109
CC(C)c1noc(N2CCC(COc3ccc(-c4ccc(S(C)(=O)=O)cc4)nc3)CC2)n1 | 110
CC(C)NCC(O)COc1cccc2ccccc12 (stereo not drawn) [propranolol-hcl] | 111
CCc1cccc2c3c([nH]c12)C(CC)(CC(=O)O)OCC3 (stereo not drawn) [Etodolac] | 104
CCS(=O)(=O)N1CC(CC#N)(n2cc(-c3ncnc4[nH]ccc34)cn2)C1 | 110
O=C(COc1ccc(Cl)cc1)NC1CCC(NC(=O)COc2ccc(Cl)cc2)CC1 (stereo not drawn) [isrib-trans-isomer] | 109
Cc1cc(Nc2nc(N[C@@H](C)c3ccc(F)cc3)c(C#N)cc2F)n[nH]1 | 109
N#CCNC(=O)c1ccc(-c2ccnc(Nc3ccc(N4CCOCC4)cc3)n2)cc1 | 208
CCN1CCCC1CNC(=O)c1cc(S(=O)(=O)CC)c(N)cc1OC (stereo not drawn) [Amisulpride] | 111
C/C(=C\C(=O)Nc1ccccc1C(=O)O)c1ccc2ccccc2c1 | 109
COc1ccc([C@H]2CNC(=O)C2)cc1OC1CCCC1 [sRolipram] | 102
CNCc1ccc(C)c(NC(=O)c2ccc(Nc3nc(-c4ccccc4)c4ccccc4n3)cc2)c1 | 124
COc1ccc(-c2cc3c(C)nc(N)nc3n([C@H]3CC[C@H](OCCO)CC3)c2=O)cn1 | 87.2
CN1CCN(CCCN2c3ccccc3Sc3ccc(C(F)(F)F)cc32)CC1 [trifluoperazine-dihydrochloride] | 108
CC(C)c1cc(-c2n[nH]c(=O)n2-c2ccc3c(ccn3C)c2)c(O)cc1O [ganetespib-sta-9090] | 103
CN1CCN(C2=Nc3cc(Cl)ccc3Nc3ccccc32)CC1 [Clozapine(Clozaril)] | 119

same assay, conditions: stimulation: mock conditioned medium (-Hh); compound concentration: 2 uM; 24 h

SMILES | normalized SmoIP GFP fluorescence [%]
O=C(CCCCCN1C(=O)c2cccc3cccc(c23)C1=O)NO [scriptaid] | 10.9
COc1c(C)cnc(Cn2cnc3c(Cl)nc(N)nc32)c1C | 34.5
O=C(c1ccc(F)cc1)N1CCC[C@H](c2nc(-c3ccc(F)cc3)no2)C1 | -7.78
COc1cc(OC)c(NC(=O)Nc2cc(C)on2)cc1Cl | -5.98
COC[C@H](NC(=O)c1cnc(C)s1)C(=O)N[C@@H](COC)C(=O)N[C@@H](Cc1ccccc1)C(=O)[C@@]1(C)CO1 [oprozomib-onx-0912] | 26.7
O=C(O)c1cc2cccc([N+](=O)[O-])c2[nH]1 | 24.3
Oc1cccc(-c2nc(N3CCOCC3)c3oc4ncccc4c3n2)c1 | 4.26
CN(C)CCCCC(=O)Nc1ccc(NC(=S)NC(=O)c2ccc(C(C)(C)C)cc2)cc1 [tenovin-6] | 3.49
COC(=O)N[C@H](C(=O)N1CCC[C@H]1c1ncc(-c2ccc(-c3ccc(-c4cnc([C@@H]5CCCN5C(=O)[C@@H](NC(=O)OC)C(C)C)[nH]4)cc3)cc2)[nH]1)C(C)C | 7.39
CN1CCC(CNc2ccc3ncc(-c4cccc(OC(F)(F)F)c4)n3n2)CC1 | 5.38
CCCCc1nc(Cl)c(CO)n1Cc1ccc(-c2ccccc2-c2nnn[nH]2)cc1 [losartan-potassium] | -1.56
CC(C)C[C@H](NC(=O)[C@H](Cc1ccccc1)NC(=O)c1cnccn1)B(O)O [Bortezomib] | 52.4
Cn1c(Nc2ccc(C(F)(F)F)cc2)nc2cc(Oc3ccnc(-c4ncc(C(F)(F)F)[nH]4)c3)ccc21 | 2.32
Nc1ncnc2c1c(-c1cnc3[nH]ccc3c1)nn2C1CCCC1 | -17.9
CC(=O)/N=c1/sc(S(N)(=O)=O)nn1C [methazolamide] | -2.48
CCOC(=O)c1ccc(OC(=O)CCCCCNC(=N)N)cc1 [gabexate-mesylate] | -12.6
CN(C)Cc1cccc(N/C(=C2\C(=O)Nc3cc(C(N)=O)ccc32)c2ccccc2)c1 | -1.88
C=CC(=O)Nc1ccc2ncnc(Nc3ccc(OCc4cccc(F)c4)c(Cl)c3)c2c1 | -15.8
C=CC(=O)Nc1cccc(Nc2nc(Nc3ccc(N4CCN(C(C)=O)CC4)cc3OC)ncc2C(F)(F)F)c1 | 44

SMILES | normalized SmoIP GFP fluorescence [%]
COC(=O)C1=C(C)NC(C)=C(C(=O)OC2CCCN(Cc3ccccc3)C2)C1c1cccc([N+](=O)[O-])c1 (stereo not drawn) [benidipine-hydrochloride] | -3.9
N#Cc1c(O)c2c(-c3ccc(-c4ccccc4O)cc3)csc2[nH]c1=O | 6.28
CCc1cc2c(cc1CC)CC(NC[C@H](O)c1ccc(O)c3[nH]c(=O)ccc13)C2 [indacaterol-maleate] | -2.82
C=CC(=O)Nc1cc2c(Nc3ccc(F)c(Cl)c3)ncnc2cc1OCCCN1CCOCC1 [CI-1033(Canertinib)] | 13.8
CC(C)c1noc(N2CCC(COc3ccc(-c4ccc(S(C)(=O)=O)cc4)nc3)CC2)n1 | -3.09
CC(C)NCC(O)COc1cccc2ccccc12 (stereo not drawn) [propranolol-hcl] | -1.63
CCc1cccc2c3c([nH]c12)C(CC)(CC(=O)O)OCC3 (stereo not drawn) [Etodolac] | -3.17
CCS(=O)(=O)N1CC(CC#N)(n2cc(-c3ncnc4[nH]ccc34)cn2)C1 | -0.775
O=C(COc1ccc(Cl)cc1)NC1CCC(NC(=O)COc2ccc(Cl)cc2)CC1 (stereo not drawn) [isrib-trans-isomer] | 7.06
Cc1cc(Nc2nc(N[C@@H](C)c3ccc(F)cc3)c(C#N)cc2F)n[nH]1 | -9.04
N#CCNC(=O)c1ccc(-c2ccnc(Nc3ccc(N4CCOCC4)cc3)n2)cc1 | 53.3
CCN1CCCC1CNC(=O)c1cc(S(=O)(=O)CC)c(N)cc1OC (stereo not drawn) [Amisulpride] | 3.51
C/C(=C\C(=O)Nc1ccccc1C(=O)O)c1ccc2ccccc2c1 | -2.42
COc1ccc([C@H]2CNC(=O)C2)cc1OC1CCCC1 [sRolipram] | -4.08
CNCc1ccc(C)c(NC(=O)c2ccc(Nc3nc(-c4ccccc4)c4ccccc4n3)cc2)c1 | 11.6
COc1ccc(-c2cc3c(C)nc(N)nc3n([C@H]3CC[C@H](OCCO)CC3)c2=O)cn1 | -29.5
CN1CCN(CCCN2c3ccccc3Sc3ccc(C(F)(F)F)cc32)CC1 [trifluoperazine-dihydrochloride] | 4
CC(C)c1cc(-c2n[nH]c(=O)n2-c2ccc3c(ccn3C)c2)c(O)cc1O [ganetespib-sta-9090] | -1.56
CN1CCN(C2=Nc3cc(Cl)ccc3Nc3ccccc32)CC1 [Clozapine(Clozaril)] | 0.154
